# Records with an inconclusive call do not appear. The source made the active and inactive calls. Rule for the calls: active = hit-call score of the fitted dose curve at least 0.9, where 1 is the maximum; inconclusive = response in the unintended direction; inactive = score below 0.9.
# Read-out: alkyl and aryl transferase (GSTA2), GSTA2 (gene 2939)
# Assay: CLD_GSTA2_6hr: CellzDirect (CLD) Gene Expression Assay for alkyl and aryl transferase (GSTA2) at 6 hours (AID 2283666)
# Description: CLD_6hr is a cell-based, multiplexed-readout assay that uses hepatocyte, a human liver primary cell, with measurements taken at 6 hours after chemical dosing in a 96-well plate.CLD_GSTA2_6hr is one of 16 assay component(s) measured or calculated from the CLD_6hr assay. It is designed to make measurements of mRNA induction, a form of inducible reporter, as detected with chemiluminescence signals by Quantitative Nuclease Protection Assay (qNPA) technology.Data from the assay component CLD_GSTA2_6hr was analyzed at the endpoint, CLD_GSTA2_6hr, in the positive analysis fitting direction relative to DMSO as the negative control and baseline of activity. Using a type of inducible reporter, gain-of-signal activity can be used to understand changes in the reporter gene as they relate to the gene GSTA2. Furthermore, this assay endpoint can be referred to as a primary readout. To generalize the intended target to other relatable targets, this assay endpoint is annotated to the transferase intended target family, where subfamily is alkyl and aryl transferase.
# Human hepatocyte cultures were treated daily for two consecutive days with fresh dosing solutions containing appropriate concentrations of the 320 ToxCast chemicals (chemical identities were blinded to CellzDirect and other ToxCast collaborators), vehicle control (0.2% DMSO), and positive control inducers as summarized in Table 1. Due to the large number of treatment groups and chemicals examined, the ToxCast chemicals were divided into two groups (spanning two independent cultures of hepatocytes from separate donor preparations (Hu778: ToxCast plates 1 and 2; Hu776: ToxCast plates 3 and 4). Each preparation of human hepatocyte cultures was treated with respective vehicle control, medium only control, set of six positive controls/reference chemicals for the five hepatic receptor pathways, and a subset of eight of the ToxCast chemicals (indoxacarb, pyrithiobac-sodium, norflurazon, cyhalofop-butyl, methomyl, thiram, acetochlor, and propiconazole). These replicate data, coupled with internal replicates designed within the blinded ToxCast chemical library, provided additional data to evaluate interindividual differences between hepatocyte preparations and their potential impact on chemical profiles.Cell morphology and integrity were evaluated using phase-contrast microscopy as an indicator of hepatocyte cell health (Tyson & Green, 1987). Cultures for each treatment group (i.e., media, vehicle [0.2% DMSO], positive control inducers [multiple concentrations], and the ToxCast chemicals [multiple concentrations]) were observed and cell morphology was assessed relative to vehicle control cultures at each harvest time point (0, 6, 24, or 48 h). […] Images were evaluated at the conclusion of the study to assess changes in cell integrity and account for the effects of chemical exposure on uncharacteristic changes in concentration-dependent gene expression profiles. The results from these determinations of apparent cytotoxicity were annotated (yes/no) alongside the corresponding qNPA data for reference.At the conclusion of each treatment period, hepatocyte cultures (96-well) were washed with 1 volume of HBSS, lysed by addition of 25 ul ArrayPlate lysis buffer (HTG, Tucson, AZ), and 70 ul/well of Denaturation Oil, denatured by incubation at 95C for 10 min, and frozen at approximately -70C until analysis by nuclease protection assay (qNPA) (Roberts et al., 2007). For qNPA analysis, cell lysates were thawed at 50C for approximately 30 min, qNPA probes were added, and samples were incubated at 95C for 10 min to begin the detection process by denaturing the target RNA, dissociating the duplexes and secondary structure hybridization. At the conclusion of the hybridization period, S1 nuclease reagent was added to each sample to digest all nonprotected nucleotides at 50C for 60-90 min. […]
row,Structure (SMILES),outcome
1,O=c1ccc(=O)[nH][nH]1,inactive
2,CC(C)N(C(=O)SCC(Cl)=C(Cl)Cl)C(C)C,inactive
3,N#CSCSC#N,inactive
4,CC(COc1ccc(Oc2ccccc2)cc1)Oc1ccccn1 (stereo not given),inactive
5,CCCCOC(=O)c1ccccc1C(=O)O,inactive
6,CCc1cccc(CC)c1N(COC)C(=O)CCl,inactive
7,COc1ccc(C(=CC(=O)N2CCOCC2)c2ccc(Cl)cc2)cc1OC,inactive
8,C[N+]1(C)CCCCC1,inactive
9,CCOP(=S)(OCC)Oc1cc(C)nc(C(C)C)n1,inactive
10,CSC1=N[C@@](C)(c2ccccc2)C(=O)N1Nc1ccccc1,inactive
11,CNC(=O)ON=C(SC)C(=O)N(C)C,inactive
12,CNc1cnn(-c2cccc(C(F)(F)F)c2)c(=O)c1Cl,inactive
13,S=C1NCCN1,inactive
14,CCCCN(CC)c1c([N+](=O)[O-])cc(C(F)(F)F)cc1[N+](=O)[O-],inactive
15,COP(=O)(OC)OC(Br)C(Cl)(Cl)Br (stereo not given),inactive
16,CNC(=O)ON=C(C)SC,inactive
17,CC(Oc1cccc(Cl)c1)C(=O)O (stereo not given),inactive
18,Cc1nn(-c2cc(NS(C)(=O)=O)c(Cl)cc2Cl)c(=O)n1C(F)F,inactive
19,CCOP(=S)(OCC)Oc1ccc2c(C)c(Cl)c(=O)oc2c1,inactive
20,C#CCC1=C(C)C(OC(=O)C2C(C=C(C)C)C2(C)C)CC1=O (stereo not given),inactive

row,Structure (SMILES),outcome
1,CCOP(=O)(NC(C)C)Oc1ccc(SC)c(C)c1 (stereo not given),inactive
2,CCC(=NOC/C=C/Cl)C1=C(O)CC(C2CCOCC2)CC1=O (stereo not given),inactive
3,COP(=O)(OC)C(O)C(Cl)(Cl)Cl (stereo not given),inactive
4,COc1cc(OC)nc(Sc2cccc(Cl)c2C(=O)O)n1,inactive
5,CCCOCC(=Nc1ccc(Cl)cc1C(F)(F)F)n1ccnc1,inactive
6,CCOP(=S)(OCC)Oc1ccc([N+](=O)[O-])cc1,inactive
7,CCOC(=O)COc1cc(-c2nn(C)c(OC(F)F)c2Cl)c(F)cc1Cl,inactive
8,COc1cccc(C(=O)NN(C(=O)c2cc(C)cc(C)c2)C(C)(C)C)c1C,inactive
9,CSc1nc(NC(C)C)nc(NC(C)C)n1,inactive
10,CCCOc1nn(C(=O)NS(=O)(=O)c2ccccc2C(=O)OC)c(=O)n1C,inactive
11,CC(C)[C@H](C(=O)O[C@H](C#N)c1cccc(Oc2ccccc2)c1)c1ccc(Cl)cc1,inactive
12,CC(C)=CC1C(C(=O)OCN2C(=O)C3=C(CCCC3)C2=O)C1(C)C (stereo not given),inactive
13,COP(=O)(OC)SCn1c(=O)oc2cc(Cl)cnc21,inactive
14,CCc1cccc(C)c1N(C(=O)CCl)C(C)COC (stereo not given),inactive
15,CN1COCN(Cc2cnc(Cl)s2)C1=N[N+](=O)[O-],inactive
16,CNC(=O)Oc1cccc2c1OC(C)(C)O2,inactive
17,CCOP(=S)(Oc1cnc(C(C)(C)C)nc1)OC(C)C (stereo not given),inactive
18,CCc1cnc(C2=NC(C)(C(C)C)C(=O)N2)c(C(=O)O)c1 (stereo not given),inactive
19,CCC(=O)Nc1ccc(Cl)c(Cl)c1,inactive
20,CC[C@H](C)[C@H]1O[C@]2(C=C[C@@H]1C)C[C@@H]1C[C@@H](C/C=C(\C)[C@@H](O[C@H]3C[C@H](OC)[C@@H](O[C@H]4C[C@H](OC)[C@@H](NC)[C@H](C)O4)[C@H](C)O3)[C@@H](C)/C=C/C=C3\CO[C@@H]4[C@H](O)C(C)=C[C@@H](C(=O)O1)[C@]34O)O2,inactive

# Source: PubChem BioAssay (EPA / NIEHS)
